# Source: PubChem BioAssay (Tox21)
# Some structures have more than one record in an assay (separate samples or runs), and their calls can disagree. The source made the active and inactive calls. Calls follow the shape of the full dose curve.
# Target: Androgen receptor (Homo sapiens) (UniProt P10275)
# Assay: qHTS assay to identify small molecule agonists of the androgen receptor (AR) signaling pathway in the presence of an antagonist (AID 1259381); also: nearly all actives have a fitted effect of over 15% in size
# Conditions: MDA-kb2 MMTV-luciferase, AR agonist + nilutamide, 16 h; series mostly up to 92.4 µM; activation: at the top concentration
# Source text: National Center for Advancing Translational Sciences [NCATS] NIH Chemical Genomics Center [NCGC] U.S. Environmental Protection Agency [EPA] National Institutes of Environmental Health Sciences [NIEHS] National Toxicology Program [NTP] Assay overview: Androgen receptor (AR) is an important member of nuclear receptor family. Its signaling plays a critical role in AR-dependent prostate cancer and other androgen related diseases. Considerable attention has been given in the past decades to develop methods to study and screen for the environmental chemicals that have the potential to interfere with metabolic homeostasis, reproduction, developmental and behavioral functions. Therefore AR binding assay for screening against androgen agonists and antagonists can be used to identify potential endocrine disruptors. MDA-kb2 cells (from ATCC, deposited by Wilson et al.) are human breast carcinoma cells that were stably transfected with a luciferase reporter gene under control of the MMTV promoter that contains response elements for both androgen receptor (AR) and glucocorticoid receptor (GR). This particular screening for measuring luciferase reporter gene activity using MDA-kb2 cells against Tox21 10K library compounds is a confirmation study on agonist mode screening in the presence of AR-antagonist compound (Nilutamide) at 3.0uM final concentration.
# Assay Protocol Summary: MDA-kb2 cells (cells cultured without CO2) were dispensed at 3,000 cells/well in 4uL of culture medium into white wall/solid-bottom 1536-well plates (Corning Life Sciences, Corning, NY) using a Multidrop Combi (Thermo Fisher Scientific Inc., Waltham, MA) dispenser. The assay plates were incubated at 37C and 0% CO2 for 5hr. One uL of 3.0uM (final concentration) Nilutamide or assay buffer was added using two separate tips of Flying Reagent Dispenser (FRD, Aurora Discovery, San Diego, CA). Then 23nL of compounds dissolved in DMSO at 15 concentrations and positive controls were transferred to the assay plates using a Pintool station (Wako, San Diego, CA). The assay plates were incubated at 37C and 0% CO2 for 16hr. For luciferase read, 4uL/well ONE-Glo reagent (Promega Corporation, Madison, WI) was added to each well of the assay plates using FRD. After 30min incubation at room temperature, the luminescence signal was measured using a ViewLux plate reader (PerkinElmer, Shelton, CT).
# % is scaled to controls: 0 for no effect and ±100 for the full control effect; potency is read from the fitted curve at half-maximal effect.
# Sequence of Androgen receptor (Homo sapiens) (P10275 whole entry, looked up): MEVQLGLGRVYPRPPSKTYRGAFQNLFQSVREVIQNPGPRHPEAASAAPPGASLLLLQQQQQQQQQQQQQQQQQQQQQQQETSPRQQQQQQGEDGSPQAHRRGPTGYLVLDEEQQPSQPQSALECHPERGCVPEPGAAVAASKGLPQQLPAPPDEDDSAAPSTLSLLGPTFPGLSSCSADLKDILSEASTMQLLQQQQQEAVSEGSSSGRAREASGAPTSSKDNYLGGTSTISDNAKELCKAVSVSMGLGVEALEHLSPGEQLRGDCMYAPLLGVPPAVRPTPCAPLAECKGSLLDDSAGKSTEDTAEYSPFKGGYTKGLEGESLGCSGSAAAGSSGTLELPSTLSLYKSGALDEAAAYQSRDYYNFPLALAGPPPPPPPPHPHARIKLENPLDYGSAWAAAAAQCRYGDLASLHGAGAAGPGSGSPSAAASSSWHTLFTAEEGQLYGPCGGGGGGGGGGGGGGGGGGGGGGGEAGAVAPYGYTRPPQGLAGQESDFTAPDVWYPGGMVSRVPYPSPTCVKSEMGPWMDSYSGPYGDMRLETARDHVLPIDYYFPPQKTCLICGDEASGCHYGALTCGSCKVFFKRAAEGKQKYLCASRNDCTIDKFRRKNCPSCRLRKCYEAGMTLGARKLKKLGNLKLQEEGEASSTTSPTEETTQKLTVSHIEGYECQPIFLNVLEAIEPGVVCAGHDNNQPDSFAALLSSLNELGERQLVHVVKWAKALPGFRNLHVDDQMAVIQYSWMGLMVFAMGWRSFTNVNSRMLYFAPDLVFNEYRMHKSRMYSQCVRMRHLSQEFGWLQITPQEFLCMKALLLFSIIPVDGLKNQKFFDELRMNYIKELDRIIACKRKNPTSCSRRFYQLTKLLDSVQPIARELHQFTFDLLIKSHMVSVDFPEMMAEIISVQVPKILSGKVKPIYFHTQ
Compound,Potency,activation
C[C@H]1CCCC(=O)CCC/C=C/c2cc(O)cc(O)c2C(=O)O1,inactive,
CCC(C)(C#N)N=NC(C)(C#N)CC (stereo not given),,0.076% (inactive)
Nc1c(Cl)c(F)nc(OCC(=O)O)c1Cl,,-1.16% (inactive)
N[C@@H]1C[C@H]1c1ccccc1,,1.82% [at 42.5 µM] (inactive)
C[N+]1(C)CCCCC1,,-0.909% (inactive)
CN(C)C(=O)Oc1cc(OC(=O)N(C)C)cc(C(O)CNC(C)(C)C)c1 (stereo not given),,-0.0894% [at 42.5 µM] (inactive)
COP(=O)(O)OC,,-0.0054% (inactive)
CC(C)N(Cc1ccccc1)C(=O)C(C)(C)C,,-0.633% (inactive)
[O-][Br+2]([O-])O,,4.05% [at 42.5 µM] (inactive)
CCN[C@@H](C)Cc1ccccc1,,-0.472% (inactive)
C[C@H](N)C(=O)c1ccccc1,,2.67% (inactive)
CCCOc1nn(C(=O)NS(=O)(=O)c2ccccc2C(=O)OC)c(=O)n1C,,0.0051% (inactive)
OP(O)c1ccccc1,,1.25% (inactive)
CCOC1Oc2ccc(OS(C)(=O)=O)cc2C1(C)C (stereo not given),,-7.42% (inactive)
CCNc1nc(Cl)nc(NC(C)(C)C)n1,,-1.59% (inactive)
Clc1ccc(C(Cl)(Cl)Cl)cn1,,2.52% (inactive)
Clc1cc2c(cc1Cl)Oc1cc(Cl)c(Cl)cc1O2,,3.07% [at 0.349 µM] (inactive)
O=S1(=O)OCCO1,,0.542% (inactive)
CCCOC(=O)c1cncn1C(C)c1ccccc1 (stereo not given),,-1.71% [at 42.5 µM] (inactive)
CCOC(=O)CC(SP(=S)(OC)OC)C(=O)OCC (stereo not given),27.3 µM (active) and inactive,

Compound,Potency,activation
CCC(CC)(CNC(=O)CCCO)c1cccc(OC)c1,,-0.543% [at 42.5 µM] (inactive)
BrCc1ccc(Br)cc1,,0.403% (inactive)
CC(C)(N)Cc1ccccc1Cl,,1.96% [at 42.5 µM] (inactive)
CCc1ccc(C2CCNCC2)cc1,,-1.11% [at 42.5 µM] (inactive)
COC(=O)c1ccc(CBr)cc1,,8.83% (inactive)
O=C(Cl)/C=C/C(=O)Cl,,0.397% (inactive)
CC[C@@H](CO)NC(=O)[C@@H]1C=C2c3cccc4[nH]cc(c34)C[C@H]2N(C)C1,,-1.94% [at 42.5 µM] (inactive)
CC(Cc1ccccc1)NCCCCl (stereo not given),,-1.41% [at 42.5 µM] (inactive)
C[C@H](CN1CCOCC1)C(C(=O)N1CCCC1)(c1ccccc1)c1ccccc1,,-4.74% (inactive)
CCC1(c2ccccc2)C(=O)N(COC)C(=O)N(COC)C1=O,,-0.0324% [at 42.5 µM] (inactive)
CCOP(=S)(OCC)SCCl,,-1.14% (inactive)
CCN(CC)C1CCCCC1,,-0.984% (inactive)
CCSC(=O)Cl,,0.571% (inactive)
O=c1[nH]c2ccccc2n1C1CCNCC1,,0.375% [at 42.5 µM] (inactive)
CCC1(c2ccccc2)CCC(=O)NC1=O (stereo not given),,5.11% [at 42.5 µM] (inactive)
CCOC(=O)NC(C)(C)Cc1ccc(Cl)cc1,,-1.67% [at 42.5 µM] (inactive)
O=C/C=C/c1ccco1,,0.0069% (inactive)
CNC(=O)O/N=C(/CSC)C(C)(C)C,,0.754% (inactive)
CNC(=O)NC(O)C(Cl)(Cl)Cl (stereo not given),,0.805% [at 42.5 µM] (inactive)
COc1cccc([C@@]2(O)CCCC[C@@H]2CN(C)C)c1,,-0.82% [at 42.5 µM] (inactive)
